Reference: PubChem BioAssay (NCI)
The panel holds about 79,000 compounds, 15% with a hit somewhere; the sample as a whole holds those more often. Values without a mark were called inactive. Calls of active or inactive are those of the source. Cut-off read from the data, not from the text of the source: active = growth inhibition above about 70%; inactive = the rest.

How the values were obtained:
[1] = NCI Yeast Anticancer Drug Screen. Data for the rad50 strain (AID 155);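 note: 0% = growth of vehicle-only cultures of the same strain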; conditions: S. cerevisiae rad50 strain growth inhibition; at 50.0 µM; active compounds read high
Method in brief: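 Genetically altered yeast (DNA repair pathway); compound treatment; growth inhibition vs vehicle ctrl.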

[2] = NCI Yeast Anticancer Drug Screen. Data for the mec2-1 strain (AID 157); conditions: S. cerevisiae mec2-1 strain, at 50.0 µM, active compounds read high
Method in brief: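 Mutant yeast (mec2-1) grown with compound; growth inhibition relative to vehicle control reported.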

[3] = NCI Yeast Anticancer Drug Screen. Data for the sgs1 mgt1 strain (AID 161);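 note: 0% = growth of cultures given vehicle only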; conditions: S. cerevisiae sgs1 mgt1 strain, at 50.0 µM, active compounds read high
Method in brief: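 Growth of a repair-deficient yeast mutant was monitored after compound treatment and expressed as inhibition relative to vehicle-treated cultures.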

[4] = NCI Yeast Anticancer Drug Screen. Data for the cln2 rad14 strain (AID 165);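 note: 0% = growth equal to vehicle treated cultures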; conditions: S. cerevisiae cln2 rad14 strain, at 50.0 µM, active compounds read high
Method in brief: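 Readout is yeast growth inhibition versus vehicle-treated controls, using a strain with cln2 and rad14 alterations exposed to compound.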

[5] = NCI Yeast Anticancer Drug Screen. Data for the bub3 strain (AID 167); conditions: S. cerevisiae bub3 mutant strain, at 50.0 µM, active compounds read high
Method in brief: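 Yeast carrying a defined mutation is treated with each compound, and growth is compared with that of vehicle-exposed cells to give inhibition.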

[6] = NCI Yeast Anticancer Drug Screen. Data for the mlh1 rad18 strain (AID 175); conditions: S. cerevisiae mlh1 rad18 strain growth inhibition; at 50.0 µM; active compounds read high
Method in brief: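 Genetically defined yeast (DNA repair-deficient) exposed to compounds; growth inhibition determined relative to vehicle.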

SMILES	growth inhibition [1]	growth inhibition [2]	growth inhibition [3]	growth inhibition [4] [%]	growth inhibition [5]	growth inhibition [6]
CCCCCCCCCC1CC(=O)OC23CCCC(=O)C12O3 (stereo not given)	-10.8%	-32%	9.2%	15.8	-8%	-17.6%
CCOC(=O)C1=CN(C)C=C(Br)C1C#N (stereo not given)	-2.2%	10.1%	4.55%	6.45	8.1%	-4.75%
CN(NC1=NCCO1)c1ccc2ccccc2c1	-46.3%	-22.4%	-15.8%	-23.5	-21.4%	-46.1%
Nc1ccnc2cc(Cl)ccc12	17.4%	4.45%	3.3%	2.6	-4.05%	26.6%
CCCCOC(OCCCC)C(C)(C)CN(C)C	14.9%	13.2%	13.4%	17.9	7.15%	19.1%
CCn1nc(C)c2c1C(=O)NCC(=O)N2	-34.1%	-44.6%	-26.9%	-10.4	-17.6%	-2.3%
O=C(/C=C/c1ccccc1)c1cccc([N+](=O)[O-])c1	26%	14.6%	21.4%	54.9	41.9%	4.4%
CNc1nc(C)nc(NC)n1	-29.9%	-5.1%	-30.4%	-36.2	18.4%	-22.9%
Cc1sc2nc3n(c(=O)c2c1C)N=CN(c1ccccc1)C3	3%	4%	2.1%	-12.8	-3.5%	-16.7%
O=C(Nc1ccc(Nc2ccc(NC(=O)c3ccccc3)c3c2C(=O)c2ccccc2C3=O)c2c1C(=O)c1ccccc1C2=O)c1ccccc1	6.8%	-15.6%	6.05%	6.1	-1.95%	-9.1%
CCCCN1C(=O)CC2[C@@H]3CCc4cc(OC)ccc4C3CC[C@]2(C)C1=O (stereo not given in full)	9.05%	11.6%	16.1%	26.6	13.8%	14.4%
O=C(O)c1ccnc(-c2ccc(Cl)cc2)c1	5.5%	5.75%	-1.65%	-17.2	-16.8%	9.05%
Cc1cc(C)nc(Sc2c([N+](=O)[O-])ncn2C)n1	4.1%	-17.3%	-20.9%	4.65	12.6%	-10.3%
CC1CN(c2nc3ccccc3o2)C(C)CN1c1nc2ccccc2o1 (stereo not given)	-7.15%	5.6%	-9.1%	11.8	9.9%	-12.3%
O=C1c2ccccc2C(=O)N1/N=[N+](\[O-])N1Cc2ccccc2C1	18.4%	27.9%	24.1%	-18.2	7.65%	28.2%
CCCOC(=O)C(OC(=O)c1ccccc1)C(OC(=O)c1ccccc1)C(=O)OCCC (stereo not given)	-0.65%	0.1%	-8%	-10.9	5.05%	-3.7%
O=C(Nc1ccc(Cl)c(Cl)c1)Oc1ccc(-c2ccccc2)cc1	73.2% (active)	88% (active)	93.2% (active)	43.6	87.5% (active)	95.7% (active)
CCOC(=O)C1=C(O)c2c(OC)ccc(OC)c2C(=O)C1=O	-23.6%	-43.5%	-22.2%	3.65	-16%	-30%
Fc1ccccc1C1CC(c2ccc3ccccc3c2)=Nc2ccccc2S1 (stereo not given)	30.9%	12.1%	18.4%	13.4	10.4%	34.4%
CC1=NN(c2ccccc2)C(=O)/C1=C(\[O-])c1ccccc1.CC1=NN(c2ccccc2)C(=O)/C1=C(\[O-])c1ccccc1.CC1=NN(c2ccccc2)C(=O)/C1=C(\[O-])c1ccccc1.[Fe+3]	1.8%	-5.75%	-15.1%	-16.7	-2.9%	4.45%

SMILES	growth inhibition [1]	growth inhibition [2]	growth inhibition [3]	growth inhibition [4] [%]	growth inhibition [5]	growth inhibition [6]
CCOC(=O)/C=C(/C)C#N	-9.65%	-3.7%	-11.8%	7.4	9.55%	2.9%
CN(CC#N)CC#N	19%	9.6%	8.75%	-1.6	20.1%	0.3%
CCCCn1cnc2c(SC(C)C)nc(N)nc21	-13.1%	-2.15%	17.4%	-24.9	8.8%	-16.2%
COc1ccc2[nH]cc(C=O)c2c1	13.3%	-2.95%	-1.65%	7.25	-2.1%	3.5%
O=NC1CC=CC1Cl (stereo not given)	18.6%	0.1%	0.65%	9.5	-8.1%	22.2%
O=C1c2ccccc2C(=O)N1Nc1ccccc1	6.6%	3.2%	7.45%	-8.1	3.1%	16.5%
CN(NC(=O)CCCl)C1=NCCN1	5.15%	-4.6%	-3.95%	-11	8.1%	16.7%
O=C(O)CC[C@H](NC(=O)c1ccc(-n2nc3ccc(O)cc3nc2=O)cc1)C(=O)O	-6.65%	-8.25%	11.9%	9.95	33.8%	14.5%
Cc1c(C)c(CO)c(C)c(C)c1CO	-15.8%	-19.4%	15.8%	4.9	12.1%	-2.1%
C/C(O)=C(/C=NC(=S)c1ccncc1)C(=O)Nc1ccccc1	-36.8%	-1.8%	-49%	-26.5	-45.1%	-36.3%
Cc1cccc(Cl)c1NC(=O)c1cccc(C(=O)Nc2c(C)cccc2Cl)c1	9.3%	4.45%	15.4%	-30.3	-2.5%	27.6%
N[C@@H](CCC(=O)NC(Cc1ccccc1)C(=O)NCP(=O)(O)O)C(=O)O (stereo not given in full)	-60.9%	-17.9%	-45.9%	-1.75	-10.5%	-55.4%
COc1cc(OC)c(C2c3cc4c(cc3OC(C)(N3CCCC3)C2C)OCO4)c(OC)c1 (stereo not given)	4.5%	14.6%	5.25%	-8.65	9.45%	20.3%
O=C1c2ccccc2C(=O)c2c1ccc1c2N=C(c2ccc(Br)cc2)CC(c2cccc3ccccc23)N1 (stereo not given)	-22.1%	11.6%	17.9%	10.2	9.95%	-11.6%
CCOC(=O)/C(C)=C/CC1=C(O)c2ccccc2C(=O)C1=O	7.3%	23.7%	14.1%	16.2	1.95%	16.8%
NC(CCSCC(F)F)C(=O)O (stereo not given)	19.4%	8.9%	3.95%	6.95	-22%	25.4%
O=C1C=C[C@@H](COC2OC(CO)C(O)C(O)C2O)O1 (stereo not given in full)	6.35%	-28.8%	5.25%	15.8	24.9%	27.8%
COc1cc2c(OC)cc1CSCc1sc(C)c(c1Br)CSC2	19.1%	21.5%	4.7%	-26.6	12.7%	14.8%
CC1OC1C(=O)C1(O)C(C)C(O)C23OC2(C(O)c2c(O)cccc2C3=O)C1O (stereo not given)	6.75%	-21.8%	8.65%	-1.1	-0.7%	10.3%
O=C(NCCCn1ccnc1[N+](=O)[O-])C(=O)NCCCn1ccnc1[N+](=O)[O-]	9.3%	-12.2%	-19.5%	-8.95	-32%	-23.4%
